Experimental data: PubChem BioAssay (EPA / NIEHS)
Activity calls are given as the source filed them. The calls were made as follows: active = hit-call score of the fitted dose curve at least 0.9, where 1 is the maximum; inactive = score below 0.9.

Read-out: Monokine induced gamma interferon (MIG), CXCL9 (gene 4283)
Experiment: BSK_hDFCGF_MIG: BioMAP Diversity Plus: hDFCGF Assay for Monokine induced gamma interferon (MIG) Biomarker Activity (AID 2283063)
Conditions: primary human foreskin fibroblasts; actives raise or lower the signal
Procedure, shortened: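 Endpoint derived by bidirectional fitting relative to DMSO; MIG quantified via ELISA in primary human foreskin fibroblasts harvested 24 h after dosing.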

SMILES | AC50 | outcome
CCCCCCc1ccc(O)cc1O | 33.6 µM (active) | –
COc1ccc2sc(C(=O)Nc3nnn[nH]3)c(OC(C)C)c2c1 | 15.5 µM (active) | –
CN(C)c1ccc(N=NS(=O)(=O)O)cc1 | – | inactive
Nc1nc2ncc(CNc3ccc(C(=O)N[C@@H](CCC(=O)O)C(=O)O)cc3)nc2c(=O)[nH]1 | – | inactive
CCn1nc(Cc2ccccc2)cc1C1CCN(C[C@H]2C[C@H](N(C)[C@@H](C(=O)O)C(C)C)C[C@@H]2c2cccc(F)c2)CC1 | – | inactive
Cc1ccc(C)c(O)c1 | – | inactive
C=CC(=C)CCC=C(C)C | – | inactive
O=C1OC(=O)C2C3C=CC(C3)C12 (stereo not drawn) | – | inactive
CCOC(=O)COc1ccc2c(c1)CC(NCC(O)c1cccc(Cl)c1)CC2 (stereo not drawn) | 26.8 µM (active) | –
CCOCCOCCOCCO | – | inactive
CCCC(=O)OCC | – | inactive
O=C(O)c1cc(N=Nc2ccc(S(=O)(=O)Nc3ccccn3)cc2)ccc1O | – | inactive
O=C(NS(=O)(=O)/C=C/c1ccccc1)c1ccc(F)cc1Cl | – | inactive
C[C@](N)(Cc1ccc(O)c(O)c1)C(=O)O | 20 µM (active) | –
CCCCC(CC)COC(=O)CCCCCCCCC(=O)OCC(CC)CCCC (stereo not drawn) | – | inactive
CCCCCCCCCCCCc1ccccc1 | – | inactive
O=P(OC(CCl)CCl)(OC(CCl)CCl)OC(CCl)CCl | – | inactive
CNS(=O)(=O)c1cc(C(=O)N2CCC(CCN3C4CCC3CC(n3c(C)nc5ccccc53)C4)(c3cccc(F)c3)CC2)c(Cl)cc1F (stereo not drawn) | – | inactive
Oc1ccc2c(c1)-c1ccccc1C2 | – | inactive
CC(C)CCCCCCOC(=O)c1ccc(C(=O)OCCCCCCC(C)C)c(C(=O)OCCCCCCC(C)C)c1 | – | inactive
O=C(O)CCN(C1(C(=O)NO)CCCC1)S(=O)(=O)c1ccc(Oc2ccc(F)cc2)cc1 | – | inactive
COc1cccc(-c2ccc(/C=C\CN3CCCCCC3)cc2Cl)c1 | 34.5 µM (active) | –
O=C(OC[C@H]1O[C@@H](OC(=O)c2cc(O)c(O)c(OC(=O)c3cc(O)c(O)c(O)c3)c2)[C@H](OC(=O)c2cc(O)c(O)c(OC(=O)c3cc(O)c(O)c(O)c3)c2)[C@@H](OC(=O)c2cc(O)c(O)c(OC(=O)c3cc(O)c(O)c(O)c3)c2)[C@@H]1OC(=O)c1cc(O)c(O)c(OC(=O)c2cc(O)c(O)c(O)c2)c1)c1cc(O)c(O)c(OC(=O)c2cc(O)c(O)c(O)c2)c1 | 2.12 µM (active) | –
Clc1nc(Cl)c(Cl)c(Cl)c1Cl | – | inactive
COc1ccc(/C=C/S(=O)(=O)NC(=O)c2ccc(C)cc2Cl)cc1 | – | inactive
COC(=O)CC(=O)OC | – | inactive
O=c1[nH]c2ccc(S(=O)CCN3CCC(Cc4ccc(F)cc4)CC3)cc2o1 (stereo not drawn) | – | inactive
CC[C@H](C)C(=O)O[C@H]1C[C@@H](C)C=C2C=C[C@H](C)[C@H](CC[C@@H]3C[C@@H](O)CC(=O)O3)[C@H]21 | 36.3 µM (active) | –
Cc1c(-c2cccnc2)c2ccccc2n1CCCCC(=O)O | – | inactive

Read-out: Matrix Metallopeptidase 1 (MMP1), MMP1 (gene 4312)
Experiment: BSK_hDFCGF_MMP1: BioMAP Diversity Plus: hDFCGF Assay for Matrix Metallopeptidase 1 (MMP1) Biomarker Activity (AID 2283064)
Conditions: primary human foreskin fibroblasts; actives raise or lower the signal
Procedure, shortened: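 MMP1 levels quantified by ELISA 24 h after dosing human dermal fibroblast cultures, with parallel SRB total-protein staining for overt cytotoxicity. Data fitted in both directions against DMSO baseline.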

SMILES | AC50 | outcome
CCCCCCc1ccc(O)cc1O | 37.9 µM (active) | –
COc1ccc2sc(C(=O)Nc3nnn[nH]3)c(OC(C)C)c2c1 | 13.9 µM (active) | –
CN(C)c1ccc(N=NS(=O)(=O)O)cc1 | – | inactive
Nc1nc2ncc(CNc3ccc(C(=O)N[C@@H](CCC(=O)O)C(=O)O)cc3)nc2c(=O)[nH]1 | – | inactive
CCn1nc(Cc2ccccc2)cc1C1CCN(C[C@H]2C[C@H](N(C)[C@@H](C(=O)O)C(C)C)C[C@@H]2c2cccc(F)c2)CC1 | – | inactive
Cc1ccc(C)c(O)c1 | – | inactive
C=CC(=C)CCC=C(C)C | – | inactive
O=C1OC(=O)C2C3C=CC(C3)C12 (stereo not drawn) | – | inactive
CCOC(=O)COc1ccc2c(c1)CC(NCC(O)c1cccc(Cl)c1)CC2 (stereo not drawn) | 33.9 µM (active) | –
CCOCCOCCOCCO | – | inactive
CCCC(=O)OCC | – | inactive
O=C(O)c1cc(N=Nc2ccc(S(=O)(=O)Nc3ccccn3)cc2)ccc1O | – | inactive
O=C(NS(=O)(=O)/C=C/c1ccccc1)c1ccc(F)cc1Cl | – | inactive
C[C@](N)(Cc1ccc(O)c(O)c1)C(=O)O | – | inactive
CCCCC(CC)COC(=O)CCCCCCCCC(=O)OCC(CC)CCCC (stereo not drawn) | – | inactive
CCCCCCCCCCCCc1ccccc1 | – | inactive
O=P(OC(CCl)CCl)(OC(CCl)CCl)OC(CCl)CCl | – | inactive
CNS(=O)(=O)c1cc(C(=O)N2CCC(CCN3C4CCC3CC(n3c(C)nc5ccccc53)C4)(c3cccc(F)c3)CC2)c(Cl)cc1F (stereo not drawn) | – | inactive
Oc1ccc2c(c1)-c1ccccc1C2 | – | inactive
CC(C)CCCCCCOC(=O)c1ccc(C(=O)OCCCCCCC(C)C)c(C(=O)OCCCCCCC(C)C)c1 | – | inactive
O=C(O)CCN(C1(C(=O)NO)CCCC1)S(=O)(=O)c1ccc(Oc2ccc(F)cc2)cc1 | – | inactive
COc1cccc(-c2ccc(/C=C\CN3CCCCCC3)cc2Cl)c1 | 34.4 µM (active) | –
O=C(OC[C@H]1O[C@@H](OC(=O)c2cc(O)c(O)c(OC(=O)c3cc(O)c(O)c(O)c3)c2)[C@H](OC(=O)c2cc(O)c(O)c(OC(=O)c3cc(O)c(O)c(O)c3)c2)[C@@H](OC(=O)c2cc(O)c(O)c(OC(=O)c3cc(O)c(O)c(O)c3)c2)[C@@H]1OC(=O)c1cc(O)c(O)c(OC(=O)c2cc(O)c(O)c(O)c2)c1)c1cc(O)c(O)c(OC(=O)c2cc(O)c(O)c(O)c2)c1 | 1.86 µM (active) | –
Clc1nc(Cl)c(Cl)c(Cl)c1Cl | – | inactive
COc1ccc(/C=C/S(=O)(=O)NC(=O)c2ccc(C)cc2Cl)cc1 | – | inactive
COC(=O)CC(=O)OC | – | inactive
O=c1[nH]c2ccc(S(=O)CCN3CCC(Cc4ccc(F)cc4)CC3)cc2o1 (stereo not drawn) | – | inactive
CC[C@H](C)C(=O)O[C@H]1C[C@@H](C)C=C2C=C[C@H](C)[C@H](CC[C@@H]3C[C@@H](O)CC(=O)O3)[C@H]21 | 36.6 µM (active) | –
Cc1c(-c2cccnc2)c2ccccc2n1CCCCC(=O)O | – | inactive
